Sampled rows, rich in hits. Any-hit rate of the full collection: about 6.9%.
JMJD2A Tudor: inhibitors of human JMJD2A Tudor domain | O75164 | AlphaScreen JMJD2A-Tudor / H3K4me3 peptide binding | Potency, µM (doses to about 114 µM), without a hit: top-dose activity change, negative = inhibition, most hits filed as inhibitors | hit rate 4.4% among 390,000; note: % is set by controls: 0 for no effect and ±100 for the full control effect; nearly all actives have a fitted effect of over 50% in size
VDR inh: blocks the human vitamin D receptor | VDR-SRC2-3 peptide fluorescence polarization, 2 h | Potency, µM, for inactives: max response, negative = inhibition, most hits filed as inhibitors | hit rate 0.93% among 400,000 | AID 504847; note: % is set by controls: 0 for no effect and ±100 for the full control effect
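Compounds are added to VDR with labelled SRC2-3 coactivator peptide and held 2 h at room temperature. Inhibition of the VDR–peptide interaction is then read as a change in fluorescence polarization.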
PLK1 PBD block: inhibitors of human PLK1 polo-box domain binding; P53350; Potency, µM, inactives show max response, negative = inhibition, usual class: inhibitors; hit rate 2.8% among 360,000; Plk1 PBD binding of FITC phosphopeptide, fluorescence polarization; note: series mostly up to about 57 µM; % is set by controls: 0 for no effect and ±100 for the full control effect; nearly all actives have a fitted effect of over 65% in size
HP1b chromo inh: blocks HP1-beta chromodomain binding to methylated histone tails. P83916. AlphaScreen HP1-beta / biotin-H3K9me3 peptide binding. Potency, µM (titrated, usually from 114 µM), without a hit: top-dose activity change, negative = inhibition, hits mostly inhibitors. hit rate 0.56% among 390,000. AID 540317; note: nearly all actives have a fitted effect of over 70% in size
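Compound inhibition of the preformed complex between 50 nM HP1-beta and 50 nM biotinylated H3K9me3 peptide was read by AlphaScreen. Buffer was PBS pH 7.4 with 0.01% Tween-20. Incubations ran 30 min at room temperature, with 10 ug/mL donor/acceptor beads.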
L3MBTL1 block: inhibitors of human L3MBTL1 | AlphaScreen L3MBTL1–H3K9me1 peptide binding | Potency, µM (top dose mostly 57.1 µM), without a hit: top-dose activity, negative = inhibition, actives largely listed as inhibitors | hit rate 0.66% among 230,000 | AID 485360; note: % is set by controls: 0 for no effect and ±100 for the full control effect; nearly all actives have a fitted effect of over 60% in size
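L3MBTL1 50 nM + b-AHA-H3(1-15)K9me1 75 nM, 30 min RT; compound added, 30 min RT; streptavidin donor/Ni-chelate acceptor beads 10 ug/mL each final, 30 min RT dark; AlphaScreen read.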
BAZ2B inh: BAZ2B (human) inhibition; Potency, µM (highest dose often 114 µM), inactives show at the highest dose activity change, negative = inhibition, hits mostly inhibitors; AID 504333; AlphaScreen BAZ2B-H3K14Ac peptide displacement; hit rate 4.4% among 360,000; note: % is set by controls: 0 for no effect and ±100 for the full control effect; nearly all actives have a fitted effect of over 60% in size
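Complex of BAZ2B and biotin-H3K14Ac (50 nM apiece) forms over 30 min at RT, then faces library compounds up to 110 uM for another 30 min; AlphaScreen beads added, 20 min dark incubation, luminescence read.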
* hit, by the source's call; ? = inconclusive; nt = not tested or not shown; [ ] = remark or other dose. Calls come from the whole dose curve; as a rule, active = well fitted curve in the direction sought with a large enough effect; inconclusive = small, poorly fitted or top-dose-only effect, or another doubt; inactive = no such curve, though single readings can be large; an effect the other way counts as inactive or inconclusive. Potency is the fitted concentration of half-maximal effect.

SMILES | JMJD2A Tudor | VDR inh | PLK1 PBD block | HP1b chromo inh | L3MBTL1 block | BAZ2B inh
Cc1n[nH]c(C)c1S(=O)(=O)N1CCCC(C(=O)Nc2ccc(Cl)cc2)C1 (stereo not drawn) | -15.0% | -4.8% | nt | 18.8% | nt | nt
CCN(CC)C(=O)NC1CC(=O)N(c2ccc(OC)cc2)C1 (stereo not drawn) | -10.3% | 0.8% | -7.2% | 16.6% | 11.7% | -3.4%
CC1CCCC(NC(=O)CCC(=O)c2ccc(F)cc2)C1C (stereo not drawn) | -11.8%[11.4 µM] | -18.4% | 23.8µM* | -10.4% | -10.2% | 9.5%
COc1cc(OC)c(OC)cc1/C=C/c1cc(C(F)(F)F)[nH]c(=O)n1 | -13.3% | 2.4% | -11.6% | 26.5% | 2.7% | -4.2%
CCN(CC)c1c([N+](=O)[O-])c(=O)n(C)c2ccccc12 | -17.5% | 5.1% | -13.1% | 4.0% | nt | nt
Cc1ccc(NC(=O)CSc2ncc(S(=O)(=O)c3ccccc3)c(=O)[nH]2)cc1C | -14.1% | -5.0% | -18.3% | 11.7% | 23.7% | 15.4%
COc1cccc(C(=O)N2CCN(Cc3cc(Br)ccc3OC)CC2)c1 | 7.94µM* | -16.6% | -3.0% | ? | 23.7% | 28.2µM*
CCc1ccccc1-n1c(-c2ccncc2)n[nH]c1=S | 10µM* | -0.3% | -6.8% | 28.1% | 21.8% | -0.2%
CCCn1nc([N+](=O)[O-])c(C(C#N)c2nc3ccccc3s2)c(Cl)c1=O (stereo not drawn) | 15.8µM* | ? | 23.8µM* | 11.2µM* | nt | 10µM*
O=C(Oc1cc2oc(=O)c3c(c2cc1Cl)CCCC3)c1ccco1 | 0.7% | -0.6% | -29.2% | 47.1% | 14.5% | -1.5%
Nc1nc(SCC(=O)Nc2cc(-c3ccccc3)nn2-c2ccccc2)n[nH]1 | -16.1% | -10.8% | -0.8% | 30.5% | nt | 2.5%
CCC(C)OC(=O)C1=C(C)NC2=C(C(=O)C(C(=O)OC)C(C)C2)C1c1ccc(N(C)C)cc1 (stereo not drawn) | 17.8µM* | -7.5% | -10.0% | ? | -6.5% | ?
CCOc1cc(C2C(C(=O)OC)=C(C)NC3=C2C(=O)c2ccccc23)c(Br)cc1O (stereo not drawn) | 35.5µM* | -8.5% | nt | ? | nt | 22.4µM*
Cc1ccc(-n2c(Cc3ccccc3)n[nH]c2=S)c(C)c1 | 17.8µM* | 11.5% | -8.3% | 2.6% | -3.1%[11.4 µM] | -29.2%
Cc1cc(/C=N/n2cnnc2)c(C)n1-c1ccccc1 | -5.6% | 3.9% | 0.2% | 0.5% | nt | -13.2%
CCOC(=O)SC1=N/C(=C\c2ccc(N(C)C)cc2)C(=O)S1 | 20µM* | -1.7% | -13.2% | 35.5µM* | -23.2% | 12.6µM*
CCc1ccc(NC(=O)c2cc3c(COC(C)=O)cnc(C)c3oc2=O)cc1 | -23.5% | -1.7% | nt | -3.0% | nt | -2.5%
CN(CCCn1ccc(NC(=O)OCc2ccccc2)nc1=O)Cc1ccco1 | nt | nt | -5.3% | nt | nt | nt
Cc1c(CN(C)C)c2c(n1Cc1ccccc1)C(=O)c1ccc(Br)cc1-2 | 39.8µM* | 18.1% | -6.0% | ? | nt | 22.4µM*
Cc1cc(N)ccc1S(C)(=O)=O | 15.5% | 13.9% | -1.6% | 47.0% | 4.47µM* | -19.9%
CCc1cccc(NC(=O)C(c2ccccc2)N2Cc3ccccc3C2=O)c1 (stereo not drawn) | -24.4% | 8.0% | nt | -6.9% | nt | -18.9%
O=c1cc(Cn2ccnc2)c2cc3c(cc2o1)CCC3 | -4.2% | -4.4% | -3.0% | 24.4% | 4.2% | -6.5%
CCc1ccc(N(C(=O)c2csnn2)C(C(=O)NC(C)(C)C)c2ccncc2)cc1 (stereo not drawn) | -11.9% | -8.3% | -3.0% | 30.6% | 4.8% | 5.1%
O=c1cc2c(nn1Cc1cccc([N+](=O)[O-])c1)-c1ccccc1CC2 | -32.3% | -15.5% | -0.2% | 13.5% | -19.8% | ?
CN1C(=O)NC(c2ccc(O)cc2)C2=C1CN(c1ccccc1)C2=O (stereo not drawn) | -14.7%[11.4 µM] | ? | 23.8µM* | 3.7% | nt | -12.1%
SMILES | JMJD2A Tudor | VDR inh | PLK1 PBD block | HP1b chromo inh | L3MBTL1 block | BAZ2B inh
CON(c1nc(Cl)nc(N(C)C)n1)S(=O)(=O)c1ccc(C)cc1 | ? | -23.2% | 26.7µM* | 24.7% | nt | 29.2%
COCCNC(=O)Cc1c(C)c2c(cc(C)c3c(C(C)(C)C)coc32)oc1=O | -14.9% | -5.1% | -7.5% | -3.1% | nt | -21.1%
CCn1c(-c2ccc(N(C)C)cc2)nc2ccccc21 | -30.8% | 11.2% | 0.1% | 10.6% | -8.5% | 50.1µM*
CCOc1cc(CN2CCN(c3ccc(C(C)=O)cc3)CC2)ccc1OC | 1.41µM* | -8.7% | -12.7% | ? | -0.8% | 56.2µM*
COc1ccc(CNC(=O)CN2CCC(NC(=O)c3cccc(OC)c3)CC2)cc1 | 1µM* | -16.0% | -8.3% | -32.8%[57 µM] | nt | nt
Cc1ccc(OCCN2CCCCCC2)c(C)c1 | -22.9% | 17.6% | -6.4% | 8.1% | nt | -6.3%
Cc1noc(C)c1S(=O)(=O)N(C)C[C@H]1Oc2ccc(NC(=O)CCC(F)(F)F)cc2C(=O)N([C@H](C)CO)C[C@@H]1C | -20.4% | 27.6% | -12.3% | 32.3% | 7.2% | nt
CCC(C)C(=O)Nc1nc(-c2ccc3c(c2)NC(=O)CO3)cs1 (stereo not drawn) | -22.9%[57.1 µM] | ? | ? | ? | -12.8% | -8.6%
CCNCc1ccccc1OCc1ccccc1 | -2.4% | -1.9% | ? | 59.1% | -0.7% | -26.5%
CCN(CC)CC#CCC(OC)(c1ccccc1)c1ccccc1 | -8.4% | -8.5% | -6.6% | 21.1% | -7.0% | -22.8%
Cc1ccc(NC(=O)Cn2c(=O)n(CCc3ccccc3)c(=O)c3c4c(sc32)CCCC4)cc1C | -18.1% | 0.2% | nt | 3.8% | nt | -1.7%
COc1ccc2c(c1)c1c(c(=O)n(-c3ccccc3)c(=O)n1CC(=O)Nc1ccc(F)cc1)n2C | 3.8% | 20.3% | nt | 23.7% | nt | -3.0%
COc1cc(NC(=O)CN2CCN(S(=O)(=O)c3ccc(C(C)C)cc3)CC2)cc(OC)c1 | -28.1%[11.4 µM] | 6.0% | ? | -9.0% | nt | ?
COc1ccc(OC)c(C(=O)c2c(C)oc3cc([N+](=O)[O-])c(O)c([N+](=O)[O-])c23)c1 | -34.8% | -1.9% | -11.5% | -24.4% | ? | ?
O=C(/C=C/c1ccco1)N(Cc1cccc(F)c1)C1CCS(=O)(=O)C1 (stereo not drawn) | -23.6% | 10.9% | -25.9% | 22.7% | nt | -25.8%
CCc1nnc(NC(=O)CCC(=O)NCc2ccccc2Cl)s1 | -2.1% | 7.4% | -3.9% | 45.5% | nt | 0.6%
Oc1ccc(O)c(Cc2nc3ccccc3s2)c1 | 12.6µM* | -17.5% | -15.2% | 20µM* | ? | ?
CN(C)S(=O)(=O)c1cccc(NC(=O)CNCC2CCCCC2)c1 | 22.4µM* | 0.0% | -4.3% | -27.6% | 0.1% | ?
